{"source": "the supplement of paper PMC8975748", "note": "Where a name gives a salt, the structure may show the parent alone."}
{"test_system": "Saccharomyces cerevisiae BY4741 SeMeCo community", "assay": "z-score of prototroph abundance vs DMSO median; higher = larger share of this subpopulation than in DMSO controls", "details": "10 µM; 24 h; SM minimal medium; subpopulation (auxotrophy): Prototroph", "description": "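Fluorescent four-plasmid SeMeCo (self-establishing metabolically cooperating S. cerevisiae BY4741 community; plasmids pH-mRuby2, pL-mWasabi, pU-eCFP, pM-TagRFP657) was grown 24 h in minimal SM medium with each Selleck FDA-approved drug at 10 µM in 384-well plates. Cells were fixed and imaged by high-content confocal microscopy. For each auxotrophic subpopulation (and the prototroph), a z-score gives the deviation from the DMSO vehicle-control population median.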"}
{"smiles": "COC(=O)Nc1nc2cc(Sc3ccccc3)ccc2[nH]1", "note": "[Fenbendazole]", "z-score of prototroph abundance": 0.03}
{"smiles": "C[C@@H]1CN(c2c(F)c(N)c3c(=O)c(C(=O)O)cn(C4CC4)c3c2F)C[C@H](C)N1", "note": "[Sparfloxacin]", "z-score of prototroph abundance": 0.52}
{"smiles": "COC(=O)C1=C(C)NC(C)=C(C(=O)OC2CCCN(Cc3ccccc3)C2)C1c1cccc([N+](=O)[O-])c1", "note": "(stereo not given) [Benidipine HCl]", "z-score of prototroph abundance": -0.13}
{"smiles": "CCn1cc(C(=O)O)c(=O)c2cc(F)c(N3CCN(C)CC3)cc21", "note": "[Pefloxacin Mesylate]", "z-score of prototroph abundance": 0.1}
{"smiles": "CCS(=O)(=O)CCn1c([N+](=O)[O-])cnc1C", "note": "[Tinidazole]", "z-score of prototroph abundance": 0.58}
{"smiles": "NCc1ccccc1CC(=O)N[C@@H]1C(=O)N2C(C(=O)O)=C(CSc3nnnn3CC(=O)O)CS[C@H]12", "note": "[Ceforanide]", "z-score of prototroph abundance": -0.53}
{"smiles": "CC1(C)S[C@@H]2[C@H](NC(=O)[C@H](N)c3ccc(O)cc3)C(=O)N2[C@H]1C(=O)O", "note": "[Amoxicillin]", "z-score of prototroph abundance": -0.05}
{"smiles": "CC1CCc2c(N3CCC(O)CC3)c(F)cc3c(=O)c(C(=O)O)cn1c23", "note": "(stereo not given) [Nadifloxacin]", "z-score of prototroph abundance": -0.14}
{"smiles": "Nc1ccc(C(=O)O)c(O)c1", "note": "[4-Aminosalicylic acid]", "z-score of prototroph abundance": 2.23}
{"smiles": "CC1(C)S[C@@H]2[C@H](NC(=O)[C@H](NC(=O)N3CCN(S(C)(=O)=O)C3=O)c3ccccc3)C(=O)N2[C@H]1C(=O)O", "note": "[Mezlocillin Sodium]", "z-score of prototroph abundance": 0.2}
{"smiles": "Nc1cc(C(Cl)=C(Cl)Cl)c(S(N)(=O)=O)cc1S(N)(=O)=O", "note": "[Clorsulon]", "z-score of prototroph abundance": -0.96}
{"smiles": "CN(Cc1ccc(C(C)(C)C)cc1)Cc1cccc2ccccc12", "note": "[Butenafine HCl]", "z-score of prototroph abundance": 1.36}
{"smiles": "CCN(CC)CC#CCOC(=O)C(O)(c1ccccc1)C1CCCCC1", "note": "(stereo not given) [Oxybutynin]", "z-score of prototroph abundance": -0.02}
{"smiles": "Cc1ncc([N+](=O)[O-])n1CCO", "note": "[Metronidazole]", "z-score of prototroph abundance": 0.23}
{"smiles": "Cc1cc(C)nc(NS(=O)(=O)c2ccc(N)cc2)n1", "note": "[Sulfamethazine Sodium Salt]", "z-score of prototroph abundance": 0.49}
{"smiles": "C[C@@H](O)[C@H]1C(=O)N2C(C(=O)O)=C(S[C@@H]3CN[C@H](C(=O)N(C)C)C3)[C@H](C)[C@H]12", "note": "[Meropenem Trihydrate]", "z-score of prototroph abundance": -0.19}
{"smiles": "CN[C@@H]1[C@@H](O)[C@@H](O[C@@H]2[C@@H](O)[C@H](O[C@H]3OC(CN)=CC[C@H]3N)[C@@H](N)C[C@H]2N)OC[C@]1(C)O", "note": "[Sisomicin sulfate]", "z-score of prototroph abundance": -0.71}
{"smiles": "Nc1nc(N)nc(-c2cc(Cl)ccc2Cl)n1", "note": "[Irsogladine]", "z-score of prototroph abundance": 1.03}
{"smiles": "CC(C[N+](C)(C)C)OC(N)=O", "note": "(stereo not given) [Bethanechol chloride]", "z-score of prototroph abundance": -0.22}
{"smiles": "CC(C)NNC(=O)c1ccncc1", "note": "[Iproniazid]", "z-score of prototroph abundance": -0.56}
{"smiles": "Nc1nc(O)c2ncn(CCC(CO)CO)c2n1", "note": "[Penciclovir]", "z-score of prototroph abundance": -0.05}
{"smiles": "CN(C)c1ccc(O)c2c1C[C@H]1C[C@H]3[C@H](N(C)C)C(=O)C(C(N)=O)=C(O)[C@@]3(O)C(=O)C1=C2O", "note": "[Minocycline HCl]", "z-score of prototroph abundance": -0.28}
{"smiles": "C[C@H]1NCc2cc(-c3ccc4c(=O)c(C(=O)O)cn(C5CC5)c4c3OC(F)F)ccc21", "note": "[Garenoxacin]", "z-score of prototroph abundance": -0.68}
{"smiles": "CCCCC(F)(F)[C@@]1(O)CC[C@H]2[C@@H](CC(=O)[C@@H]2CCCCCCC(=O)O)O1", "note": "[Lubiprostone]", "z-score of prototroph abundance": 1.04}
{"smiles": "CCOC(=O)C1=C[C@@H](OC(CC)CC)[C@H](NC(C)=O)[C@@H](N)C1", "note": "[Oseltamivir Phosphate]", "z-score of prototroph abundance": 1.28}
{"smiles": "COc1ccc2c3c1O[C@H]1C[C@@H](O)C=C[C@@]31CCN(C)C2", "note": "[Galanthamine]", "z-score of prototroph abundance": -1.09}
{"smiles": "COCC1=C(C(=O)OC(C)OC(=O)OC(C)C)N2C(=O)[C@@H](NC(=O)/C(=N\\OC)c3csc(N)n3)[C@H]2SC1", "note": "(stereo not given in full) [Cefpodoxime proxetil]", "z-score of prototroph abundance": -0.89}
{"smiles": "Cc1onc(-c2ccccc2)c1C(=O)N[C@@H]1C(=O)N2[C@@H]1SC(C)(C)[C@@H]2C(=O)O", "note": "[Oxacillin sodium monohydrate]", "z-score of prototroph abundance": -0.42}
{"smiles": "C[C@]12CC[C@@H]3c4ccc(O)cc4CC[C@H]3[C@@H]1CC[C@@H]2O", "note": "[Estradiol]", "z-score of prototroph abundance": 0.44}
{"smiles": "CCC(C)(C)c1ccc(CC(C)CN2C[C@@H](C)O[C@@H](C)C2)cc1", "note": "(stereo not given in full) [Amorolfine HCl]", "z-score of prototroph abundance": -9.52}
{"smiles": "O=c1[nH]cnc2c1ncn2[C@@H]1O[C@H](CO)[C@@H](O)[C@H]1O", "note": "[Isoprinosine]", "z-score of prototroph abundance": 0.72}
{"smiles": "Cc1ccnc(NS(=O)(=O)c2ccc(N)cc2)n1", "note": "[Sulfamerazine]", "z-score of prototroph abundance": -1.15}
{"smiles": "CCCCC(=O)O[C@H]1CC[C@H]2[C@@H]3CCc4cc(O)ccc4[C@H]3CC[C@]12C", "note": "[Estradiol valerate]", "z-score of prototroph abundance": 0.39}
{"smiles": "OCCOc1ccc(/C(=C(/CCCl)c2ccccc2)c2ccccc2)cc1", "note": "[Ospemifene]", "z-score of prototroph abundance": 0.59}
{"smiles": "Cc1[nH]cnc1CN1CCc2c(c3ccccc3n2C)C1=O", "note": "[Alosetron Hydrochloride]", "z-score of prototroph abundance": -0.91}
{"smiles": "Clc1ccc(C(Cn2ccnc2)OCc2ccc(Sc3ccccc3)cc2)c(Cl)c1", "note": "(stereo not given) [Fenticonazole Nitrate]", "z-score of prototroph abundance": -13.4}
{"smiles": "CC(C)[N+]1(C)[C@@H]2CC[C@H]1C[C@@H](OC(=O)C(CO)c1ccccc1)C2", "note": "(stereo not given in full) [Ipratropium Bromide]", "z-score of prototroph abundance": 0.41}
{"smiles": "CNCCCC1c2ccccc2C=Cc2ccccc21", "note": "[Protriptyline hydrochloride]", "z-score of prototroph abundance": -0.57}
{"smiles": "C#C[C@]1(O)CC[C@H]2[C@@H]3CCC4=Cc5oncc5C[C@]4(C)[C@H]3CC[C@@]21C", "note": "[Danazol]", "z-score of prototroph abundance": 0}
{"smiles": "COC(=O)C1=C(C)NC(C)=C(C(=O)OCCN(C)Cc2ccccc2)C1c1cccc([N+](=O)[O-])c1", "note": "(stereo not given) [Nicardipine HCl]", "z-score of prototroph abundance": -0.59}
